Data taken from PubChem BioAssay (NCI).
This is part of a sample that, as a whole, favours compounds with a hit. Of some 83,000 tested, about 20% had one in any assay.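 Single-dose data. Exposure time 48 hours. Values below 10 considered active.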 Unmarked numbers belong to inactive results. Active and inactive are the calls of the source.

Legend:
Test in all cases: NCI-60 one-dose screen, 48 h (100 = growth as untreated, 0 = no growth, -100 = all killed)
Details in all cases: 10 µM unless noted
[1] = tested on: NCI-H23 lung
[2] = tested on: NCI-H322M lung
[3] = tested on: HOP-62 NSCLC
[4] = tested on: NCI-H460 lung
[5] = tested on: HOP-92 NSCLC
[6] = tested on: NCI-H522 lung
[7] = tested on: A549/ATCC NSCLC
[8] = tested on: 786-0 renal
[9] = tested on: COLO 205 colon

Compound | growth [1] | growth [2] | growth [3] | growth [4] | growth [5] | growth [6] | growth [7] | growth [8] | growth [9]
Cc1cc2nc(-c3ccccc3)c(-c3ccccc3)nc2cc1C | 98.2% | 112% | 111% | 102% | 89.6% | 94.9% | 97.9% | 95.4% | 119%
O=C(Nc1cccc(Cl)c1)c1cc(Cl)ccc1O | 0.837% (active) | 4.17% (active) | 5.65% (active) | 2.08% (active) | -32% (active) | -2.31% (active) | 14.7% | 5.54% (active) | 78.6%
COc1cccc(CNCCN2C(=O)c3ccc4c5c(ccc(c35)C2=O)C(=O)N(CCNCc2cccc(OC)c2)C4=O)c1 | 87.2% | 89.9% | 105% |  | 99.9% | 86.9% | 46.2% | 81% | 53.7%
C#CCNC(=O)[C@H](Cc1ccccc1)NC(=O)[C@]12CC[C@@H](C(=C)C)[C@@H]1[C@H]1CC[C@@H]3[C@@]4(C)Cc5c([nH]c6ccccc56)C(C)(C)[C@@H]4CC[C@@]3(C)[C@]1(C)CC2 | 94.9% | 93.9% | 95.2% |  | 69.7% | 87.9% | 84.7% | 87.8% | 97.8%
Brc1ccc(C2CC(c3cccc(Nc4ccncc4)c3)=NN2c2ccccc2)cc1 (configuration not stated) | 85.6% | 87.3% | 77.2% | 0.717% (active) | 62.5% | 87.4% | 54.7% | 90.2% | 0.175% (active)
C=C1C(=O)O[C@H]2[C@H]1CC/C(COC(=O)/C=C/c1c[nH]c3ccccc13)=C\CC[C@@]1(C)O[C@@H]21 | -53% (active) | -48.2% (active) | -73.5% (active) | -70.8% (active) | -91.4% (active) | -63.1% (active) | -78.7% (active) | -90.4% (active) | -68.8% (active)
COc1ccc(C(=O)c2cc3c(N)c(C(=O)Nc4cccc(Cl)c4C)sc3nc2C)cc1 | 29.3% | 52.6% | 29.1% | 6.21% (active) | 27.7% | -8.11% (active) | 13.2% | 29% | -26.2% (active)
O=C(N=Nc1c(O)[nH]c2ccc(F)cc12)c1cc2ccccc2[nH]1 | 97.4% | 94.4% | 94.5% | 100% | 96.4% | 77.8% | 91.3% | 97.3% | 117%
Fc1cc(C2=NNC(c3ccc[nH]3)C2)ccc1-n1ccc(C(F)(F)F)n1 (configuration not stated) | 89.2% | 86.3% | 80.3% | 64.8% | 102% | 73.6% | 68.4% | 85.8% | 109%
CCOC(=O)c1c(SC)nn(-c2cc(=O)[nH]c3ccc(Br)cc23)c1N | 96% | 106% | 89.7% | 87.8% | 95.8% | 95.1% | 98.1% | 97.6% | 98.2%
O=C(CCN1CCCC1)Nc1ccc2c(NCc3ccc(F)cc3)c3ccccc3nc2c1 | -39.8% (active) | -4.47% (active) | -1.6% (active) | -63.4% (active) | -8.01% (active) | -50.1% (active) | -37.6% (active) | 6.33% (active) | -62.5% (active)
CN(C)c1ccc(-c2c(C#N)c(N)n3nc(N)c(C#N)c3c2C#N)cc1 | 96.9% | 82% | 57.8% | 70.1% | 60.1% | 82.7% | 73.6% | 93.1% | 75.4%
Cc1c(C2=CCCCC2)c2ccccn2c1C(=O)c1cccc(S(=O)(=O)N2CCOCC2)c1 | 75.6% | 80.7% | 70% | 92.7% | 53.9% | 68.1% | 69.4% | 51% | 102%
COc1cc(NCCCN(CC(C)C)C2CCCC2)c2ncccc2c1 | 62.5% | 101% | 82.9% | 54.8% | 59.5% | 60% | 79% | 58.2% | 65.1%
CC(C)(C)CC(C)(C)Nc1c(-c2ccc3c(c2)OCO3)nc2cnccn12 | 97.7% | 101% | 97.9% | 97.2% | 70.3% | 74.1% | 82.7% | 67.7% | 102%
CC(=O)[C@@H]1CC[C@]2(C(N)=O)CC[C@]3(C)[C@H](CC[C@@H]4[C@@]5(C)CCC(=O)C(C)(C)[C@@H]5CC[C@]43C)[C@@H]12 | 95.1% | 99.3% | 92% |  | 103% | 87.2% | 96.3% | 89.6% | 102%
COC(=O)C1=C(C(=O)ONCCN(C)C)C2C=CC1(C(Cc1ccccc1)Nc1ccc(F)cc1)O2 (configuration not stated) | 91.6% | 92.8% | 101% | 113% | 89.7% | 19.2% | 98.1% | 106% | -14.7% (active)
COc1ccc(Cl)cc1NC(=O)c1c(NC(=O)C(F)(F)C(F)(F)F)sc2c1CCCCC2 | -5.14% (active) | 12% | -14.6% (active) | 3.45% (active) | -32.7% (active) | -0.0876% (active) | 7.89% (active) | -13.8% (active) | -32.9% (active)
O=C1CCCCCCCCC(O)C(O)CCCC(c2cccs2)O1 (configuration not stated) | 91% | 113% | 87.6% | 106% | 82.7% | 91.7% | 82.7% | 98.8% | 108%
O=C1Nc2ccccc2/C1=C\c1cccc(/C=C2/C(=O)Nc3ccccc32)n1 | -15.9% (active) | -70.8% (active) | -61.3% (active) | -60.9% (active) | -31.7% (active) | 10% | 6.25% (active) | -84.4% (active) | -85.7% (active)
CC(=O)N1N=C(c2cccc(Nc3ccncc3)c2)CC1c1ccc2c(c1)OCO2 (configuration not stated) | 87.4% | 105% | 89.4% | 101% | 72.1% | 96.5% | 93.9% | -93.4% (active) | 84.3%
COc1ccc(-c2ncc(-c3ccccc3)[nH]2)cc1OC | 101% | 218% | 112% | 112% | 93% | 108% | 110% | -10.5% (active) | 145%
CC(Oc1ccc(C(=O)NS(=O)(=O)C(C)(C)C)cc1C(F)(F)F)c1ccc(Oc2ccccc2)cn1 (configuration not stated) | 83.8% | 88.3% | 78.2% | 96.9% | 73.1% | 17.2% | 94.5% | 77.7% | 77.1%
Cc1ccc2[nH]c(=O)cc(-n3nncc3COc3ccc(C=O)cc3)c2c1 | 103% | 103% | 101% | 106% | 95.6% | 89.7% | 103% | 102% | 128%
NNC(=O)/C(=C\c1ccc([N+](=O)[O-])cc1)CC(=O)c1ccc(Cl)c(Cl)c1 | 91.6% | 84.3% | 83.3% | 90.5% | 103% | 77.2% | 78.9% | 92.9% | 100%
